Measurements reported in PubChem BioAssay (Tox21).
Where “and” joins values, the source holds several entries; their conditions need not be identical. Identical values can stand only once. Records with an inconclusive call do not appear. Calls of active or inactive are those of the source. The call rests on the fitted dose curve; in most records, active means well fitted curve in the direction sought with a large enough effect in the repeat runs; inconclusive means weak or mixed curves; inactive means no such curve, though single readings can be large; an effect the other way counts as inactive or inconclusive.

Key:
[1] = Caspase-3/7 induction in HepG2 cells by small molecules, qHTS assay (AID 1346978); further: nearly all actives have a fitted effect of over 15% in size; further: potency means the concentration at half of the fitted maximal effect
How it was run: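 Wild-type HepG2 cells (2,000/well) were settled 5 h at 37 C, 5% CO2, then exposed to compounds in DMSO for 17 h. Caspase-3/7 activity was read by luminescence 30 min after adding Caspase-Glo 3/7 reagent at room temperature.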

[2] = Caspase-3/7 induction in CHO-K1 cells by small molecules, qHTS assay (AID 1346980); further: nearly all actives have a fitted effect of over 15% in size
How it was run: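 Wild-type cells were seeded at 1,500 per well and settled 5 hr at 37 C, 5% CO2, then exposed to DMSO-dissolved compounds for 17 hr. Caspase-Glo 3/7 reagent was added, and luminescence was read after 30min at room temperature.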

[3] = Caspase-3/7 induction in HepG2 cells by small molecules, qHTS cell viability counter screen (AID 1346981); further: nearly all actives have a fitted effect of over 30% in size; further: potency means the concentration at half of the fitted maximal effect; on activity change, negative = cytotoxicity: series mostly up to about 92 µM
How it was run: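 Multiplexed with the caspase-3/7 assay: HepG2 cells, 16 hr compound treatment, CellTiter-Fluor viability detection by fluorescence.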

[4] = target: Nuclear receptor subfamily 1 group I member 2 (Homo sapiens) (UniProt O75469); test: Human pregnane X receptor (PXR) small molecule agonists, qHTS assay (AID 1346982); further: nearly all actives have a fitted effect of over 35% in size; further: potency means the concentration at half of the fitted maximal effect
Sequence of Nuclear receptor subfamily 1 group I member 2 (Homo sapiens) (O75469 whole entry, looked up): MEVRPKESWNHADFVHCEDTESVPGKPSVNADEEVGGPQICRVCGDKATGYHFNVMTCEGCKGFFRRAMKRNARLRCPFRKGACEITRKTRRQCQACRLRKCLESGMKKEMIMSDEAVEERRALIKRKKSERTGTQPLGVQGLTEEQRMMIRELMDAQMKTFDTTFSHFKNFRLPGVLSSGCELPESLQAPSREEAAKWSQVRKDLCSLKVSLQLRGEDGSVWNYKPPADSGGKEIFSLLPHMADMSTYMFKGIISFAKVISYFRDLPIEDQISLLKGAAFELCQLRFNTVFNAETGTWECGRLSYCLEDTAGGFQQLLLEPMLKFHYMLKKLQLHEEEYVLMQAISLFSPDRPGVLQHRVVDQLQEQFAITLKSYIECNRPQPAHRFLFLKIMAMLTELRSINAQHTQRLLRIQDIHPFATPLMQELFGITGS
How it was run: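 We seeded PXR-Luc HepG2 cells in assay medium containing 5% charcoal-stripped FBS, added compounds 5 hr later, incubated 24 hr, and read luminescence with ONE-Glo reagent.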

[5] = target: Nuclear receptor subfamily 1 group I member 2 (Rattus norvegicus) (UniProt Q9R1A7); test: Rat pregnane X receptor (rPXR) activation by small molecules, qHTS assay (AID 1346983); details: rPXR luciferase reporter cells, One-Glo luminescence, 24 h; max activation: stronger effect = higher value; further: nearly all actives have a fitted effect of over 20% in size
Sequence of Nuclear receptor subfamily 1 group I member 2 (Rattus norvegicus) (Q9R1A7 whole entry, looked up): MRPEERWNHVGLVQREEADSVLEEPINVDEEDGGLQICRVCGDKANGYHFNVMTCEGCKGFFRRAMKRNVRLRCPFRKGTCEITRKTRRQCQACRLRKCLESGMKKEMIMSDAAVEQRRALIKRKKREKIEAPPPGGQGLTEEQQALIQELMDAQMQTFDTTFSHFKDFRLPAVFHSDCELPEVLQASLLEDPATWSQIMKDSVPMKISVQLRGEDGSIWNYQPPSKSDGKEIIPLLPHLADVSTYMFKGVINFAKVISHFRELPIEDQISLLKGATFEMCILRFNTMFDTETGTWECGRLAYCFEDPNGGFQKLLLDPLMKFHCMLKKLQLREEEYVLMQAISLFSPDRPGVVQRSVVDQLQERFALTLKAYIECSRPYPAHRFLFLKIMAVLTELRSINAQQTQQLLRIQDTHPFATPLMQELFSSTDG
How it was run: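 Cell-based rPXR luciferase reporter assay, 2,000 cells per well, rested 5hr at 37 C before compound addition in DMSO, then 24 hr at 37 C. One-Glo reagent was added and luminescence read after 30 min at room temperature.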

[6] = target: Nuclear receptor subfamily 1 group I member 2 (Homo sapiens) (UniProt O75469); test: CYP3A4 induction through human pregnane X receptor (PXR) by small molecules, qHTS assay (AID 1346984); further: nearly all actives have a fitted effect of over 40% in size; further: potency means the concentration at half of the fitted maximal effect
How it was run: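 qHTS, concentration-response format: HepG2 DPX-2 line, PXR/CYP3A4-luc. Exposure 24 h, 37C. Substrate Luciferin-IPA 3uM final, 3 h. Detection One-Glo, 30 min RT.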

[7] = target: Cytochrome P450 2D6 (Homo sapiens) (UniProt P10635); test: Cytochrome P450 Family 2 Subfamily D Member 6 (CYP2D6) small molecule antagonists: luciferase reporter qHTS assay (AID 1671196); further: nearly all actives have a fitted effect of over 50% in size; further: potency means the concentration at half of the fitted maximal effect; on activity change, negative = inhibition: series mostly up to about 120 µM
Sequence of Cytochrome P450 2D6 (Homo sapiens) (P10635 whole entry, looked up): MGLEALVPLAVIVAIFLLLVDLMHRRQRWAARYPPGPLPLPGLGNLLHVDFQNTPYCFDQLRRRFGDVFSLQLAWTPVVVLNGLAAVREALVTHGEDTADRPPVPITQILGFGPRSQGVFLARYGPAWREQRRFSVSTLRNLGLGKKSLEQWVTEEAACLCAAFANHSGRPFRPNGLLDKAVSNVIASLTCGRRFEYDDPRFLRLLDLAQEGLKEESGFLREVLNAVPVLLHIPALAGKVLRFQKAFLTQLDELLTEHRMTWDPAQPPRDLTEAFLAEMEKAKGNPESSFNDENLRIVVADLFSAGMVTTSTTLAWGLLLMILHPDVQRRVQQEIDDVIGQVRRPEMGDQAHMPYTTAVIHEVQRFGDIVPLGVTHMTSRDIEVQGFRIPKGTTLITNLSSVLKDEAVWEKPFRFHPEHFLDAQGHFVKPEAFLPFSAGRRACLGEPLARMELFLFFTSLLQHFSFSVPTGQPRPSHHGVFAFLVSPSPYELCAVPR
How it was run: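 Luminescence (RLU), read 20 min after detection reagent, indicated CYP2D6 conversion of proluciferin to luciferin during a 1 h NADPH-dependent reaction at room temperature.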

[8] = target: Cytochrome P450 2C19 (Homo sapiens) (UniProt P33261); test: Cytochrome P450 Family 2 Subfamily C Member 19 (CYP2C19) small molecule antagonists: luciferase reporter qHTS assay (AID 1671197); further: nearly all actives have a fitted effect of over 65% in size; further: potency means the concentration at half of the fitted maximal effect; on activity change, negative = inhibition: series mostly up to about 120 µM
Sequence of Cytochrome P450 2C19 (Homo sapiens) (P33261 whole entry, looked up): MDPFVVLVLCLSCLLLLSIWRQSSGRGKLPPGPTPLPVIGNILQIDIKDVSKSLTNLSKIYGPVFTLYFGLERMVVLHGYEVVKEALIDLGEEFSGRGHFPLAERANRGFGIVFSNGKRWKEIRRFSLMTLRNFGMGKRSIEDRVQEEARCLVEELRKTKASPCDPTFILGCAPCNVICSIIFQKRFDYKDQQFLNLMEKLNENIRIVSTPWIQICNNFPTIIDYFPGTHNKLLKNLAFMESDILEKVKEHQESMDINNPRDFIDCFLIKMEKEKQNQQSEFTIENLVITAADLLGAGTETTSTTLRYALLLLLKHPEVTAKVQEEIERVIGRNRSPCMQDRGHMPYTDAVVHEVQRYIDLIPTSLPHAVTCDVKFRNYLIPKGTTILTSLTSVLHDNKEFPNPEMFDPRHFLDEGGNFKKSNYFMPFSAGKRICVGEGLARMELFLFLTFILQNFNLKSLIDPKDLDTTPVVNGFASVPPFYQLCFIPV
How it was run: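 CYP2C19 P450-Glo, 1536-well qHTS. Cpd + enzyme/proluciferin substrate 10 min RT; + NADPH regen, 37C 1 h; stop with luciferin detection reagent, 20 min RT, luminescence (RLU). Pos ctrl ketoconazole.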

[9] = target: Nuclear receptor subfamily 1 group I member 2 (Homo sapiens) (UniProt O75469); test: Human pregnane X receptor (PXR) activation by small molecules, qHTS assay (AID 1346985); further: nearly all actives have a fitted effect of over 40% in size
How it was run: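 DPX-2 cells (HepG2 co-transfected with a PXR response element and a CYP3A4-promoter luciferase construct) were seeded at 2,000 per well, rested 5 hr at 37C, then exposed to DMSO-dissolved compounds for 24 hr. Activation was read as luciferase luminescence.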

[10] = Caspase-3/7 induction in CHO-K1 cells by small molecules, qHTS cell viability counter screen (AID 1346979); further: nearly all actives have a fitted effect of over 35% in size; further: potency means the concentration at half of the fitted maximal effect
How it was run: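 Wild-type CHO-K1 cells (1,500/well) treated with compound after 5 h plating; after 16 h at 37C, viability read as CellTiter-Fluor fluorescence following 1 h reagent incubation, in the same wells as the caspase read.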
On the % scale 0 is the no-effect control and ±100 the full control effect.

Oc1c(Br)cc(Br)c2cccnc12
inactive: Potency [1] | Potency [2] | Potency [3] | max activation [5] -2.52% | Potency [7] | Potency [8]
active: Potency [4] 29.8 µM | Potency [6] 1 µM

NC(=O)C(=O)N/N=C/c1ccc([N+](=O)[O-])o1
inactive: Potency [1] | Potency [2] | Potency [3] | Potency [4] | max activation [5] -0.701% | Potency [6] | Potency [9] | Potency [7] | Potency [8]

CCCCCCCCC(C)=O
inactive: Potency [1] | Potency [2] | Potency [3] | Potency [4] | Potency [8]

O=C(O)CCn1c2c(c3ccccc31)C[C@H](NS(=O)(=O)c1ccc(F)cc1)CC2
inactive: Potency [1] | Potency [10] | Potency [3] | Potency [7] | Potency [8]

CCC(C)c1cc([N+](=O)[O-])cc([N+](=O)[O-])c1OC(=O)OC(C)C (stereo not drawn)
active: Potency [10] 61.1 µM | Potency [3] 61.1 µM | Potency [4] 61.1 µM | Potency [8] 11.2 µM
inactive: Potency [1]

CCOC(=O)[C@@](C)(N)Cc1ccc(O)c(O)c1
inactive: Potency [1] | Potency [2] | Potency [3] | Potency [4] | max activation [5] -0.299% | Potency [6] | Potency [9]
active: Potency [7] 8.71 µM

CC(C)c1ccc(O)c(C(C)C)c1
active: Potency [1] 61.1 µM | Potency [8] 7.1 µM
inactive: Potency [2] | Potency [3] | Potency [4] | Potency [7]

CN(C)CCCN1c2ccccc2CCc2ccccc21
inactive: Potency [1] | Potency [2]

CCCCNc1c(C(=O)OCC)c(C)nc2c1cnn2CC
active: Potency [4] 29.8 µM
inactive: Potency [1] | Potency [2] | Potency [3] | Potency [7]

Oc1ccc(-c2ccccc2)c(Cl)c1
active: Potency [4] 24.3 µM | Potency [8] 22.4 µM
inactive: Potency [1] | Potency [2] | Potency [3]

CC1=C(/C=C/C(C)=C/C=C/C(C)=C\C=O)C(C)(C)CCC1
inactive: Potency [1]
active: Potency [10] 57.9 µM | Potency [4] 51.6 µM | Potency [8] 37.8 µM

CCN(CC)CCSC(=O)C(c1ccccc1)c1ccccc1
inactive: Potency [1] | Potency [2] | Potency [3] | max activation [5] 3.39% and -0.327% | Potency [6] | Potency [9]
active: Potency [7] 4.9 µM | Potency [8] 6.92 µM

Brc1ccccn1
inactive: Potency [1] | Potency [2] | Potency [3] | Potency [4] | Potency [8]

CCCCCCCC/C=C\CCCCCCCC(=O)OCCOC(=O)CCCCCCC/C=C\CCCCCCCC
inactive: Potency [1] | Potency [10] | Potency [3]
active: Potency [4] 71.2 µM | Potency [8] 46.5 µM

CCc1c(C(=O)O)c(=O)cnn1-c1ccc(Cl)cc1
inactive: Potency [1] | Potency [2] | Potency [3] | Potency [4] | Potency [7] | Potency [8]

Cn1cccc1
inactive: Potency [1] | Potency [2] | Potency [3] | Potency [4] | Potency [8]

OCCCS
inactive: Potency [1] | Potency [2] | Potency [3] | Potency [4] | Potency [7] | Potency [8]

CS(C)(=O)=O
inactive: Potency [1] | Potency [2] | Potency [3] | Potency [4] | Potency [8]

O[C@@H](c1cc(C(F)(F)F)nc2c(C(F)(F)F)cccc12)[C@H]1CCCCN1
active: Potency [1] 26.6 µM | Potency [10] 26.6 µM
inactive: Potency [4] | max activation [5] -16.9% | Potency [9]

Cc1c(C(=O)O)cccc1[N+](=O)[O-]
inactive: Potency [1] | Potency [2] | Potency [3] | Potency [4] | Potency [7] | Potency [8]

CC(C)=CC1CC(C)CCO1 (stereo not drawn)
inactive: Potency [1] | Potency [2] | Potency [3] | Potency [4] | Potency [7] | Potency [8]

O=C(Nc1ccc(Cl)cc1)Nc1ccc(Cl)c(C(F)(F)F)c1
active: Potency [10] 11.9 µM | Potency [3] 29.8 µM | Potency [4] 9.44 µM | Potency [8] 17.4 µM
inactive: Potency [1]

CCCC(C)CCC(C)=O (stereo not drawn)
inactive: Potency [1] | Potency [2] | Potency [3] | Potency [4] | Potency [7] | Potency [8]

CCCCCCCCCCCCCCCCCO
inactive: caspase activation [1] 0.39% [at 19 µM] | caspase-3/7 activation [2] 1.08% [at 19 µM] | activity change, negative = cytotoxicity [3] 9.49% [at 19 µM] | activation [4] 4.62% [at 19 µM] | activity change, negative = inhibition [7] -4.81% [at 23.6 µM] | activity change, negative = inhibition [8] -5.64% [at 23.6 µM]

CCN(CC)CCOc1ccc(C(O)(Cc2ccc(Cl)cc2)c2ccc(C)cc2)cc1 (stereo not drawn)
active: Potency [1] 33.5 µM | Potency [10] 26.6 µM | Potency [4] 9.44 µM | Potency [8] 38.9 µM
inactive: max activation [5] -4.47% | Potency [7]

CCOC(OCC)C(=O)c1ccccc1
inactive: Potency [1] | Potency [2] | Potency [3] | Potency [4] | Potency [8]

CCCCCCCCCCCCN(CCO)CCO
active: Potency [1] 30.5 µM | Potency [10] 43.1 µM | Potency [3] 68.3 µM | Potency [4] 15.3 µM | Potency [8] 25.1 µM

CCO[Si](CCCSSSSCCC[Si](OCC)(OCC)OCC)(OCC)OCC
active: Potency [7] 35.6 µM | Potency [8] 5.03 µM
inactive: Potency [1] | Potency [2] | Potency [3] | Potency [4]
